Laboratory results from PubChem BioAssay (EPA / NIEHS).
Inconclusive results are not listed. Active and inactive are the calls of the source. The calls were made as follows, unless noted: active = hit-call score of the fitted dose curve at least 0.9, where 1 is the maximum; inactive = score below 0.9.

Experiments:
[1] = CCTE_Harrill_HTTr_Viability_MCF7: CCTE's 6-hour Cell Viability Assessment for the High-Throughput Transcriptomics (HTTr) Platform, in MCF-7 cells cultured in DMEM + 10% fetal bovine serum, Harrill Lab (AID 2284010)
Outline: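 Cells were dosed with chemicals in an eight-point dilution series, imaged 6 hours later for propidium iodide uptake, and the endpoint was analyzed by bidirectional fitting against DMSO as negative control.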

[2] = CCTE_Harrill_HTTr_Apoptosis_MCF7: CCTE's 6-hour Apoptosis Assessment for the High-Throughput Transcriptomics (HTTr) Platform, in MCF-7 cells cultured in DMEM + 10% fetal bovine serum, Harrill Lab (AID 2284011)
Outline: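 Read-out: CellEvent Caspase 3/7 Green signal by high content imaging, gain-of-signal indicating apoptosis. MCF-7 cells, DMEM + 10% FBS, eight-point dilution series, 6 h exposure. Curves fitted bidirectionally relative to DMSO negative control.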

[3] = CCTE_Shafer_MEA_dev_firing_rate_mean: CCTE's Neural Network Formation Assay for Mean Firing Rate, Shafer Lab (AID 2284031);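 also: curve fitted for loss of firing so AC50 reflects decreased mean firing rate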
Outline: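 Rat primary cortical neurons were seeded on multielectrode arrays and treated from plating through day 12, with redosing at each feed. Spontaneous spiking was recorded four times; mean firing rate AUC was fitted downward against DMSO.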

[4] = CCTE_Shafer_MEA_dev_per_burst_spike_percent: CCTE's Neural Network Formation Assay for Percent of Spikes in a Burst, Shafer Lab (AID 2284032);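 also: fitted as a decrease in burst spike percentage below DMSO baseline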
Outline: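 Rat primary cortical neurons on 16-electrode MEA wells, dosed from plating day 0 for 12 days with renewal on DIV 5 and 9; spikes-in-bursts percentage averaged over bursting electrodes, collapsed as AUC across days 5, 7, 9, 12; loss direction versus DMSO.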

[5] = CCTE_Shafer_MEA_dev_active_electrodes_number: CCTE's Neural Network Formation Assay for Number of Active Electrodes, Shafer Lab (AID 2284040; active = hit-call score of the fitted dose curve at least 0.9, where 1 is the maximum;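 also: potency for loss of active electrodes versus DMSO so lower counts are hits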)
Outline: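 Primary rat cortical neurons on 16-electrode MEA wells, exposed from day 0 through day 12 with compound renewed at DIV 5 and 9 feeds. Active electrodes (mean firing ≥5 spikes/min) counted at DIV 5, 7, 9, 12; trapezoidal AUC across days, loss-of-signal versus DMSO.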

[6] = CCTE_Shafer_MEA_dev_burst_rate: CCTE's Neural Network Formation Assay for Burst Rate, Shafer Lab (AID 2284042);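 also: potency for loss of burst rate below DMSO control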
Outline: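 Rat primary cortical cultures on PEI/laminin MEA; compound from plating, re-dosed at DIV 5, 9 media change. Single-electrode bursts/recording length, well mean of active electrodes; AUC over DIV 5–12 recordings; loss-of-signal vs DMSO.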

[7] = CCTE_Shafer_MEA_dev_bursting_electrodes_number: CCTE's Neural Network Formation Assay for Number of Bursting Electrodes, Shafer Lab (AID 2284043; active = hit-call score of the fitted dose curve at least 0.9, where 1 is the maximum;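 also: potency is for loss of bursting electrodes relative to DMSO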)
Outline: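 Primary rat cortical neurons were cultured on PEI-coated 48-well MEA plates (16 electrodes/well) and exposed from plating through day 12, with compound renewed at feeds on DIV 5 and 9. Electrodes bursting ≥1 per 2 min were counted on DIV 5, 7, 9, 12; trapezoidal AUC taken.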

[8] = CCTE_Shafer_MEA_dev_per_burst_interspike_interval: CCTE's Neural Network Formation Assay for Burst Interspike Interval, Shafer Lab (AID 2284044);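 also: potency for a decrease of within-burst interspike interval below DMSO level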
Outline: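 Readout is the average time between spikes inside single-electrode bursts, taken as a well mean across bursting electrodes. Cortical neurons from rat developed networks on MEA plates under continuous 12-day exposure; recordings on days 5, 7, 9 and 12 were integrated by trapezoidal AUC.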

[9] = CCTE_Shafer_MEA_dev_interburst_interval_mean: CCTE's Neural Network Formation Assay for Mean Interburst Interval, Shafer Lab (AID 2284046);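 also: well-mean interburst interval of bursting electrodes as AUC over four recording days; curve fitted for decrease in interburst interval relative to DMSO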
Outline: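 Rat cortical neurons, 1.5 x 10^5 cells/well, 48-well MEA; compound from day 0 through DIV 12, media and treatment renewed DIV 5/9. Recordings DIV 5, 7, 9, 12; well-mean interburst interval → trapezoidal AUC, loss direction vs DMSO.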

[10] = CCTE_Shafer_MEA_dev_inter_network_spike_interval_mean: CCTE's Neural Network Formation Assay for Mean Inter-network Spike Interval, Shafer Lab (AID 2284047)
Outline: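 Primary rat cortical neurons on PEI-coated 48-well MEAs (16 electrodes/well) were exposed from plating day 0 to DIV 12, with dosing renewed at DIV 5 and 9. Recordings at DIV 5, 7, 9, 12 were collapsed by trapezoidal AUC, loss-of-signal fit vs DMSO.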

[11] = CCTE_Shafer_MEA_dev_network_spike_number: CCTE's Neural Network Formation Assay for Number of Network Spikes, Shafer Lab (AID 2284048);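 also: fit as a loss of signal meaning fewer network spikes than DMSO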
Outline: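 Primary rat cortical neurons were seeded at 1.5 x 10^5 cells/well on PEI-coated 16-electrode MEA wells with laminin, exposed from plating day 0, compound renewed at DIV 5 and 9. Network spikes were recorded on days 5, 7, 9, 12 and summarized as trapezoidal AUC versus DMSO.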

[12] = CCTE_Shafer_MEA_dev_network_spike_peak: CCTE's Neural Network Formation Assay for Mean Number of Electrodes in Network Spike, Shafer Lab (AID 2284049);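 also: fitted for loss of signal meaning fewer electrodes in network spikes than DMSO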
Outline: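 Continuous 12-day exposure of rat cortical cultures, starting at plating, on MEA plates. Endpoint: electrodes participating in network-spike peaks, AUC across DIV 5–12, DMSO as negative control.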

[13] = CCTE_Shafer_MEA_dev_network_spike_duration_std: CCTE's Neural Network Formation Assay for Standard Deviation of Network Spike Duration, Shafer Lab (AID 2284052);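 also: area under curve of spike duration SD across recording days 5 to 12; hits are decreases in network spike duration SD versus DMSO vehicle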
Outline: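 Rat cortical cultures, 1.5 x 10^5 cells/well, exposed continuously from plating to DIV 12 with media/compound renewal at DIV 5, 9. Spontaneous activity recorded DIV 5/7/9/12, AxIS adaptive spike detector; AUC across days; negative direction vs DMSO.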

[14] = CCTE_Shafer_MEA_dev_per_network_spike_spike_number_mean: CCTE's Neural Network Formation Assay for Mean Number of Spikes in a Network Spike, Shafer Lab (AID 2284053);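 also: fitted as decrease in spikes per network spike relative to DMSO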
Outline: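 Rat cortical primary cultures on 48-well MEA; compound from day 0, re-dosed with full media change DIV 5, 9. Recorded DIV 5, 7, 9, 12; spikes in 0.05 s window at network-spike peak ÷ total network spikes; AUC; loss vs DMSO.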

[15] = CCTE_Shafer_MEA_dev_per_network_spike_spike_percent: CCTE's Neural Network Formation Assay for Percent of Spikes in a Network Spike, Shafer Lab (AID 2284054)
Outline: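 Primary rat cortical neurons on 16-electrode MEA wells (PEI-coated, laminin at plating), exposed from day 0 with renewal at DIV 5 and 9; spikes within 0.05 s of network-spike peaks over total spikes, AUC across days 5, 7, 9, 12.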

[16] = CCTE_Shafer_MEA_dev_LDH: CCTE's Lactate Dehydrogenase Assay for Cytotoxicity in the Neural Network Formation Assay, Shafer Lab (AID 2284068; active = hit-call score of the fitted dose curve at least 0.9, where 1 is the maximum;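 also: exposure for twelve days from plating with re-dosing on DIV 5 and 9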)
Outline: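 Rat cortical primary neurons, MEA culture; dosing day 0–12, full medium plus compound exchange DIV 5, 9. Read-out: LDH enzyme activity, spectrophotometric. DMSO = negative control/baseline; signal loss → cytotoxicity.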

[17] = CCTE_Shafer_MEA_dev_AB: CCTE's Alamar Blue Assay for Cytotoxicity in the Neural Network Formation Assay, Shafer Lab (AID 2284083; active = hit-call score of the fitted dose curve at least 0.9, where 1 is the maximum;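 also: resazurin reduction fluorescence as viability of cultured neurons; twelve days of exposure from plating with re-dosing on DIV 5 and 9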)
Outline: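 Rat cortical primary cultures, 1.5 x 10^5 cells/well on MEA; continuous compound exposure over 12 days of network development, re-dosed with full medium change DIV 5 and 9. Alamar Blue fluorescence; loss of signal = cytotoxicity vs DMSO baseline.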

[18] = UKN2_HCS_IMR90_neural_migration: University of Konstanz (UKN) Leist Lab Neural Crest Cell Migration Assay in human induced IMR90 Pluripotent Stem Cells (UKN2) (AID 2284204); conditions: actives raise or lower the signal
Outline: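 iPSC-derived IMR90 neural crest cells on PLO/laminin/fibronectin were seeded around silicone stoppers; after stopper removal, migration in N2-S medium with EGF and FGF ran 24 h before 24 h chemical exposure. Calcein-AM/Hoechst high-content imaging; bidirectional fit versus DMSO.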

[19] = IUF_NPC1b_proliferation_BrdU_72hr: Leibniz Research Institute for Environmental Medicine (IUF) 72-hour Neural Progenitor Cell Bromodeoxyuridine (BrdU) Proliferation Assay (NPC1b) (AID 2284207)
Outline: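 hNPC spheres (primary, GW 16-19 fetal cortex), single sphere/well, EGF+FGF medium; 72 h compound, no renewal; BrdU pulse last 16 h; luminescent ELISA; activity vs DMSO baseline; growth-factor withdrawal as positive control.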

[20] = IUF_NPC1a_proliferation_area_72hr: Leibniz Research Institute for Environmental Medicine (IUF) 72-hour Neural Progenitor Cell Proliferation Area Assay (NPC1a) (AID 2284208)
Outline: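 hNPC spheres (human fetal cortex, GW 16-19), one per poly-Hema U-bottom well; EGF+FGF medium; dosed day 0, no re-dosing; 72 h, 37C, 5% CO2; phase-contrast sphere area; DMSO = baseline; minus-GF = positive ctrl.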

[21] = IUF_NPC1_viability_72hr: Viability Assessment at 72 hours in the Leibniz Research Institute for Environmental Medicine (IUF) Neural Progenitor Cell Proliferation Assay (NPC1) (AID 2284209)
Outline: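 hNPC spheres, 1/well, EGF+FGF medium, 37C/5% CO2; dosed day 0, 72 h, no re-dosing. Resazurin reduction (alamar blue) fluorescence; DMSO = negative control/baseline; growth-factor-free wells as positive control.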

[22] = CCTE_Mundy_HCI_Cortical_Synap_Neur_Matur_NeuriteSpotCountPerNeuriteLength: CCTE's Synaptogenesis and Neurite Maturation Assay in rat cortical cells for Neurite Spot Count per Neurite Length, Mundy Lab (AID 2284210)
Outline: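 Rat primary cortical cultures, glia arrested with AraC at DIV 5, were dosed with media change at DIV 7 and fixed at DIV 12. Synaptophysin puncta per MAP2-labelled neurite length were quantified by high-content imaging versus DMSO.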

[23] = CCTE_Mundy_HCI_Cortical_Synap_Neur_Matur_BPCount: CCTE's Synaptogenesis and Neurite Maturation Assay in rat cortical cells for Branch Point Count, Mundy Lab (AID 2284211)
Outline: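 Rat primary cortical cultures, AraC added DIV 5; chemicals dosed DIV 7 through DIV 12. Fixed cells stained for MAP2, synaptophysin and Hoechst; neurite branch points counted by automated high-content imaging, fitted relative to DMSO.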

[24] = CCTE_Mundy_HCI_Cortical_NOG_NeuriteCount: CCTE's Neurite Outgrowth Assay in rat cortical cells for Neurite Count, Mundy Lab (AID 2284212);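 also: cells fixed about two days after chemical exposure began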
Outline: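 Neurite number per cell from high-content imaging of betaIII-tubulin immunostaining, with Hoechst nuclear counterstain.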

CC(CNC(=S)[S-])NC(=S)[S-].[Zn+2] (centres undefined)
outcome [1]: inactive | outcome [2]: inactive | AC50 [3]: 6.97 µM (active) | AC50 [4]: 17.4 µM (active) | AC50 [5]: 16.8 µM (active) | AC50 [6]: 9.92 µM (active) | AC50 [7]: 15 µM (active) | AC50 [8]: 26.2 µM (active) | AC50 [9]: 50 µM (active) | outcome [10]: inactive | AC50 [11]: 8.44 µM (active) | AC50 [12]: 20.9 µM (active) | AC50 [13]: 3.38 µM (active) | AC50 [14]: 24.7 µM (active) | AC50 [15]: 91.5 µM (active) | AC50 [16]: 39.4 µM (active) | AC50 [17]: 32.2 µM (active) | outcome [18]: inactive | AC50 [19]: 50 µM (active) | outcome [20]: inactive | outcome [21]: inactive | outcome [22]: inactive | AC50 [23]: 50 µM (active) | AC50 [24]: 31.5 µM (active)
